DENV2 CPE: inhibitors of DENV2 cytopathic effect. AID 651640. 350,000 tested, 1.7% active. CPE inhibition, % at 9.99 µM. DENV2-infected cells, cytopathic effect rescue, plate reader; in the data active = CPE inhibition above about 20%, passing the limit was not always enough; tested in BHK-21 cells;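 also: 0% = median of neutral control wells and 100% = median of positive control wells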
RAD52 inh: RAD52 (human) annealing inhibition; AID 651710; P43351; inhibition, % at 18.7 µM; 360,000 tested, 0.46% active; recombinant RAD52 DNA annealing, FRET fluorescence;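 active = every replicate showing at least 50% inhibition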
RAD54 inh: RAD54 (human) branch migration inhibition; Q92698; 360,000 tested, 0.14% active; inhibition, % at 10.4 µM; RAD54 Holliday junction branch migration, FAM/BHQ fluorescence;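 active = mean normalized replicate activity at least 40 and at least half of replicates scoring 40 or more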;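 also: 0% = median of neutral control wells and 100% = median of positive control wells; inhibitors cause a drop in the FAM fluorescence signal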
AF4-AF9 inh: MLL-AF4/AF9 protein interaction inhibition | P42568 | AlphaScreen, biotin-AF4 peptide binding to FLAG-AF9 | inhibition, % at 10 µM | 350,000 tested, 0.47% active | AID 651704;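 active = every replicate reaching a set inhibition limit, whatever the replicate mean, cut at about 25% in these data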;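 also: 0% = plate neutral control median and 100% = total signal loss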
GSIS activator: GLuc luminescence reporter in INS-1E cells, primary screen for activators of glucose-dependent secretion of insulin | activation, % at 16.6 µM | 370,000 tested, 0.61% active | INS-1E GLuc reporter insulin secretion, 2-3 h;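 active = lowest replicate activation of at least 40%, so every replicate reaches that level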;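 also: 0% = median of neutral control wells and 100% = median of IBMX positive control wells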
dFosB act-1: enhances mouse delta FosB homodimer DNA binding; P13346; purified delta FosB, TAMRA-CDK5 oligo fluorescence polarization; percent of positive-control signal above neutral wells; activation, % at 25 µM; 340,000 tested, 0.99% active;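 active = mean activation above about 17%, with every replicate also reaching it, limit read from the data, passing the limit was not always enough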
dFosB act-2: activators of mouse delta FosB homodimer DNA binding; activation, % at 24.9 µM; shares compounds with dFosB act-1; 2,400 tested, under 10 active; purified delta FosB, TAMRA-CDK5 oligo fluorescence polarization; normalised: neutral wells 0, positive control 100;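 active = highest replicate activation at or above 34% and every replicate reaching that threshold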;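 also: higher polarization means more probe DNA bound by delta FosB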
Active calls of the source: *; ? = inconclusive; · = not tested or not shown. A selection: hits, their analogues and other compounds. The true share with any hit is near 3.1%.

SMILES | DENV2 CPE | RAD52 inh | RAD54 inh | AF4-AF9 inh | GSIS activator | dFosB act-1 | dFosB act-2
C[C@H]1CN([C@@H](C)CO)C(=O)c2cc(C3=CCCCC3)cnc2O[C@@H]1CN(C)C(=O)NC1CCCC1 | -9 | 9 | 0 | -2 | -14 | · | ·
CC(=O)NC(=O)c1ccc(-c2ccc(Cl)cc2)o1 | 2 | -19 | 1 | 0 | 4 | 26* | 1
CCC(=O)N1CC[C@@H]2[C@H](CO)Nc3ccc(C#Cc4cccnc4)cc3[C@@H]21 | -2 | 3 | 8 | -9 | 23 | · | ·
Cc1ccc2nc(SCC(=O)Nc3ccc4sc(C)nc4c3)c(C#N)cc2c1 | · | · | 0 | · | · | 25* | -5
N#C/C(=C/c1ccc(CNC(=O)C(=O)Nc2cc(Cl)cc(Cl)c2)o1)C(=O)NCc1cccnc1 | 2 | -47 | · | -2 | -1 | 53* | 0
CCOc1cc(N2CCOCC2)c(OCC)cc1NC(=O)Cc1ccc(OC)c(OC)c1 | · | · | -4 | · | 3 | -1 | ·
O=C(C[C@H]1C=C[C@H](NC(=O)CCN2CCCCC2)[C@@H](CO)O1)Nc1ccc(-c2ccccc2)cc1 | -7 | 18 | 8 | 5 | 6 | · | ·
COc1cccc(C#Cc2ccc3c(c2)[C@@H]2[C@@H](CCN2C(=O)CC2CC2)[C@H](CO)N3)c1 | -1 | -38 | · | 9 | 9 | · | ·
C[C@H](CO)N1C[C@H](C)[C@@H](CN(C)C(=O)CCCN(C)C)OCCCC[C@H](C)Oc2ccc(NC(=O)Nc3ccc4c(c3)OCO4)cc2C1=O | -5 | · | 14 | · | -12 | · | ·
O=C(N/N=C/C=C\c1ccccc1[N+](=O)[O-])c1cc(-c2ccc3ccccc3c2)n[nH]1 | -3 | -10 | -7 | -7 | 2 | 25* | 2
C=CC(=O)Nc1cccc(Oc2cc(Cl)nc3[nH]ccc23)c1 | -2 | -7 | 0 | · | 3 | ? | ·
CCCC(=O)Nc1ccc2c(c1)C(=O)N(C)C[C@@H](OC)[C@H](C)CN(C(=O)CN1CCOCC1)[C@H](C)CO2 | 2 | 14 | -7 | -2 | 2 | · | ·
Cc1ccc(S(=O)(=O)NCC[C@H]2CC[C@H](NC(=O)c3cnccn3)[C@@H](CO)O2)cc1 | 2 | -7 | -6 | -1 | -18 | · | ·
O=C(NNC(=O)c1ccc(NC(=O)c2ccccc2)cc1)c1ccc(F)cc1 | -7 | 4 | -1 | -19 | 19 | 39* | 7
CN1CCSc2ccc(C(=O)NCc3ccccc3F)cc21 | -3 | -16 | 3 | 4 | · | -11 | ·
COc1ccccc1NC(=O)c1nnn(CC(=O)Nc2cc(C)cc(C)c2)c1N | 6 | 9 | -1 | -2 | -10 | 33* | 3
COc1ccc(-c2nnn(CC(=O)NCc3cccs3)n2)cc1OC | · | · | 7 | · | · | 30* | -2
CC(C)NC(=O)N[C@H]1CC[C@H](CC(=O)NCCCN(C)C)O[C@@H]1CO | · | · | -2 | · | 4 | · | ·
COc1ccccc1Cn1c(=S)[nH]c2cc(C(=O)N3CCN(c4ccccc4OC)CC3)ccc2c1=O | 9 | -21 | -4 | -2 | -6 | 6 | ·
C[C@@H]1CCCCO[C@@H](CN(C)C(=O)c2ccncc2)[C@@H](C)CN([C@H](C)CO)C(=O)c2cc(NS(C)(=O)=O)ccc2O1 | -8 | -3 | -3 | -1 | 15 | · | ·
O=C(N/N=C/c1cccnc1)c1cccc(NC(=O)c2cccc(Br)c2)c1 | 11 | -11 | -7 | 1 | -8 | 45* | -1
COc1ccc(OCC(=O)Nc2nc3ccc(NC(C)=O)cc3s2)cc1 | -7 | -6 | · | 0 | 4 | 23* | 8
CNC[C@H]1OCCCC[C@@H](C)Oc2ccc(NS(=O)(=O)c3ccccc3)cc2C(=O)N([C@@H](C)CO)C[C@H]1C | 11 | -16 | 9 | -2 | 3 | · | ·
O=C(Nc1nc2c(s1)CN(Cc1ccccc1)CC2)c1cccc(S(=O)(=O)N2CCc3ccccc32)c1 | · | · | -27 | · | · | 74* | -19
Cc1cn(-c2cc(C(=O)Nc3ccc(C)c(NC(=O)N4CCNC4=O)c3)cc(C(F)(F)F)c2)cn1 | -1 | -17 | -8 | -3 | 7 | 56* | -2
SMILES | DENV2 CPE | RAD52 inh | RAD54 inh | AF4-AF9 inh | GSIS activator | dFosB act-1 | dFosB act-2
O=C(C[C@H]1C[C@@H]2c3cc(NS(=O)(=O)c4ccc(F)cc4)ccc3O[C@@H]2[C@@H](CO)O1)N1CCCCC1 | -4 | -11 | 6 | 0 | -3 | · | ·
C=CCNc1nc(Nc2ccc(-c3nc4ccccc4o3)cc2)nc(N2CCOCC2)n1 | 0 | -7 | 5 | -4 | 10 | 28* | 2
Cc1ccc(Cn2c(=O)n(CCC(=O)NCc3ccc4c(c3)OCO4)c(=O)c3ccccc32)cc1 | · | · | 2 | · | · | 28* | 3
CN(C)CCN(C(=O)/C=C/c1cccs1)c1nc2c(F)cc(F)cc2s1 | · | · | · | · | -7 | 53* | 4
CN(C(=O)COC(=O)/C=C/c1ccc2c(c1)OCO2)c1c(N)n(Cc2ccccc2)c(=O)[nH]c1=O | 0 | -15 | 1 | -7 | 6 | 53* | 1
Nc1nc(CN2CCc3ccccc3C2)nc(Nc2ccccc2)n1 | · | · | 4 | · | · | 27* | 8
O=C(CN1CCN(CCN2C(=O)c3cccc4cccc(c34)C2=O)CC1)c1ccc(F)cc1 | · | · | · | · | -20 | 33* | 2
CCCC#Cc1ccc2c(c1)O[C@H](CN(C)C(=O)Nc1ccccc1F)[C@@H](C)CN([C@@H](C)CO)S2(=O)=O | 5 | 19 | -5 | 2 | -22 | · | ·
O=C(C[C@@H]1CC[C@@H]2[C@H](COC[C@H](O)CN2C(=O)Nc2ccc(F)cc2)O1)NCCCN1CCOCC1 | -1 | 4 | 8 | -18 | 13 | · | ·
COc1ccc(-c2nnc(SCC(=O)Nc3cccc(Cl)c3)o2)cc1 | · | · | -3 | · | · | 38* | 3
CCCCC[C@@H](C)N1C[C@@H](COCc2ccccc2)Oc2cc(N3CC[C@H](N(C)C)C3)ccc2S1(=O)=O | -8 | -17 | · | 17 | 263 | · | ·
c1cncc(CN2C[C@@H]3N[C@H](C2)C3c2ccc(-c3cccnc3)cc2)c1 (stereo partly drawn) | -1 | 13 | · | -9 | 20 | · | ·
COc1ccc(/C=C/C(=O)OCC(=O)Nc2ccc3c(c2)OCO3)cc1 | -1 | -8 | 12 | 0 | 45 | 28* | -9
COc1ccc(CC(=O)Nc2nnc(-c3cccc([N+](=O)[O-])c3)s2)cc1 | 3 | -20 | 5 | 3 | 3 | 22* | 1
Cc1ccc(S(=O)(=O)N(C)C[C@H]2Oc3ccc(NC(=O)C4CCCCC4)cc3CC(=O)N([C@@H](C)CO)C[C@H]2C)cc1 | -2 | -2 | 0 | 1 | -14 | · | ·

Screens as filed in PubChem BioAssay.
